# Out of some 39,000 compounds screened, about 1,500 (3.8%) were called active. For the sample, actives were picked, then their nearest neighbours and some compounds at random.
# Test system: HSkMC (human skeletal muscle cells)
# Experiment: cytotoxicity call (relative viability < 0.9)
# Conditions: 10 µM
row,SMILES,cytotoxicity call
1,C[C@@H]1CN([C@H](C)CO)S(=O)(=O)c2ccc(C#Cc3ccc(F)cc3)cc2O[C@H]1CN(C)C(=O)CN(C)C,inactive
2,C[C@H]1CN([C@@H](C)CO)C(=O)c2cccc(NS(=O)(=O)c3ccc(Cl)cc3)c2O[C@@H]1CN(C)C(=O)Nc1ccc(C(F)(F)F)cc1,inactive
3,C[C@@H]1CN([C@@H](C)CO)C(=O)c2cccc(NC(=O)c3nc4ccccc4s3)c2O[C@@H]1CN(C)S(C)(=O)=O,inactive
4,CCc1c(c/2[nH]c1/C=C/1\N=C(/C(=C/3\N=C(/C=C/4\N/C(=C2)C(=C4C)C=C)[C@@H](C)[C@@H]3CCC(=O)O)CC(=O)N[C@@H](CC(=O)O)C(=O)O)C(=C1C)C(=O)O)C,inactive
5,COCC#Cc1cnc2c(c1)C(=O)N([C@H](C)CO)C[C@@H](C)[C@@H](CN(C)C(=O)c1cnccn1)O2,inactive
6,CCCCCCCCCC[C@@H](O)[C@H]1C=C[C@@H]2C(=O)N(c3ccccc3)C(=O)[C@@H]2N1Nc1ccc([N+](=O)[O-])cc1,active
7,COc1ccc(S(=O)(=O)Nc2cccc3c2O[C@@H](CN(C)Cc2ccc(-c4ccccc4)cc2)[C@H](C)CN([C@@H](C)CO)C3=O)cc1,inactive
8,C[C@H](CO)N1C[C@H](C)[C@@H](CN(C)S(=O)(=O)c2cn(C)cn2)OCc2cn(nn2)CCCC1=O,inactive
9,C[C@H]1CN([C@@H](C)CO)C(=O)c2cccc(NC(=O)Nc3cccc4ccccc34)c2O[C@H]1CN(C)C(=O)Nc1ccc(C(F)(F)F)cc1,active
10,COc1ccc(CN(C)C[C@H]2OCCCC[C@H](C)Oc3ccc(NC(=O)c4ccccc4)cc3C(=O)N([C@@H](C)CO)C[C@H]2C)cc1,inactive
11,CCCC#Cc1ccc2c(c1)O[C@@H](CN(C)Cc1ccc3c(c1)OCO3)[C@@H](C)CN([C@@H](C)CO)S2(=O)=O,inactive
12,C[C@@H]1CCCCO[C@H](CN(C)Cc2ccc(Cl)c(Cl)c2)[C@H](C)CN([C@@H](C)CO)C(=O)c2cc(NC(=O)C3CCCCC3)ccc2O1,inactive
13,C[C@H](CO)N1C[C@H](C)[C@@H](CN(C)C(=O)Nc2ccc(C(F)(F)F)cc2)OCCCC[C@H](C)Oc2ccc(NS(=O)(=O)c3ccccc3)cc2C1=O,inactive
14,C[C@@H]1CN([C@@H](C)CO)C(=O)Cc2cc(NC(=O)Cc3cn(C)c4ccccc34)ccc2O[C@@H]1CN(C)S(=O)(=O)c1cn(C)cn1,inactive
15,C[C@H](CO)N1C[C@H](C)[C@H](CN(C)Cc2ccc(C(F)(F)F)cc2)OCCCC[C@H](C)Oc2ccc(NC(=O)Nc3ccccc3)cc2C1=O,inactive
16,CC(C)NC(=O)N(C)C[C@@H]1Oc2ccc(NC(=O)C3CCCCC3)cc2C(=O)N([C@@H](C)CO)C[C@H]1C,inactive
17,COc1ccc(NC(=O)Nc2cccc3c2O[C@@H](CN(C)C(=O)Nc2ccc(C(F)(F)F)cc2)[C@H](C)CN([C@H](C)CO)C3=O)cc1,inactive
18,C[C@@H]1CCCCO[C@H](CN(C)Cc2ccc(C(F)(F)F)cc2)[C@@H](C)CN([C@@H](C)CO)C(=O)c2cc(NC(=O)Nc3ccc4c(c3)OCO4)ccc2O1,active
19,C[C@H](CO)N1C[C@H](C)[C@H](CN(C)C(=O)Nc2ccc(C(F)(F)F)cc2)OCCCC[C@H](C)Oc2ccc(NC(=O)Cc3ccccc3)cc2C1=O,inactive
20,O=C(C[C@H]1CC[C@H]2[C@@H](COC[C@H](O)CN2C(=O)Nc2cccc(F)c2)O1)NCCCN1CCOCC1,inactive
21,C[C@@H]1CN([C@@H](C)CO)C(=O)Cc2cc(NC(=O)CCC(F)(F)F)ccc2O[C@H]1CN(C)Cc1ccc(Cl)c(Cl)c1,active

# Reference: the antibiotic and cytotoxicity screens of Wong et al. (2023)
